ssDAF12 agonist = S. stercoralis DAF-12 activation, primary screen; HEK293 ssDAF-12/GRIP1 lit1-tk-luc reporter, luminescence; % of 3 µM dafachronic acid response; activation, % at 6.8 µM; actives 1% (n = 370,000); AID 652126;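 active = activation above the mean over all tested compounds plus 3 SD, cut at about 0.9% in these data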;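 note: 0% = DMSO-only wells and 100% = 3 µM delta7-dafachronic acid wells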
hgDAF-12 ag = activates the H. glycines DAF-12 receptor ligand-binding domain; activation, % at 6.8 µM; HEK293 GAL4-hgDAF12 UAS-luciferase reporter, agonist luminescence; normalized to butyrate control; actives 1.8% (n = 370,000);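 active = activation above a cutoff set at the mean of all screened compounds plus 3 SD, cut at about 10% in these data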;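 note: 0% = DMSO wells and 100% = sodium butyrate wells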
DAX1 inh-1 = inhibitors of DAX1 repression of SF-1 activated StAR promoter; HEK293T StAR-luciferase reporter, SF-1/DAX-1 repression relief; inhibition, % at 6.8 µM; actives 1.1% (n = 370,000);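 active = inhibition above the mean over all tested compounds plus 3 SD, cut at about 3.6% in these data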;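 note: 0% = DAX-1 cells with DMSO and 100% = cells lacking DAX-1 with DMSO; higher inhibition means more luminescence from relief of DAX-1 repression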
DAX1 inh-2 = NR0B1 (DAX1) inhibition. P51843. HEK293 Gal4-DAX1 luciferase reporter, luminescence. actives 0.99% (n = 340,000). inhibition, % at 6.75 µM;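 active = inhibition above the mean over all tested compounds plus 3 SD, cut at about 4.2% in these data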;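 note: 0% = DAX1-transfected cells with DMSO and 100% = empty-vector control cells with DMSO; inhibition shows as a rise in luminescence from relieved DAX1 repression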
AHR act = activates the human aryl hydrocarbon receptor; actives 2.5% (n = 320,000); AHR-responsive luciferase reporter cells, luminescence; activation, % at 5 µM; in the data active = activation above about 47%;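 note: 0% = vehicle wells and 100% = reference agonist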
Target sequence (P35869 whole entry, looked up): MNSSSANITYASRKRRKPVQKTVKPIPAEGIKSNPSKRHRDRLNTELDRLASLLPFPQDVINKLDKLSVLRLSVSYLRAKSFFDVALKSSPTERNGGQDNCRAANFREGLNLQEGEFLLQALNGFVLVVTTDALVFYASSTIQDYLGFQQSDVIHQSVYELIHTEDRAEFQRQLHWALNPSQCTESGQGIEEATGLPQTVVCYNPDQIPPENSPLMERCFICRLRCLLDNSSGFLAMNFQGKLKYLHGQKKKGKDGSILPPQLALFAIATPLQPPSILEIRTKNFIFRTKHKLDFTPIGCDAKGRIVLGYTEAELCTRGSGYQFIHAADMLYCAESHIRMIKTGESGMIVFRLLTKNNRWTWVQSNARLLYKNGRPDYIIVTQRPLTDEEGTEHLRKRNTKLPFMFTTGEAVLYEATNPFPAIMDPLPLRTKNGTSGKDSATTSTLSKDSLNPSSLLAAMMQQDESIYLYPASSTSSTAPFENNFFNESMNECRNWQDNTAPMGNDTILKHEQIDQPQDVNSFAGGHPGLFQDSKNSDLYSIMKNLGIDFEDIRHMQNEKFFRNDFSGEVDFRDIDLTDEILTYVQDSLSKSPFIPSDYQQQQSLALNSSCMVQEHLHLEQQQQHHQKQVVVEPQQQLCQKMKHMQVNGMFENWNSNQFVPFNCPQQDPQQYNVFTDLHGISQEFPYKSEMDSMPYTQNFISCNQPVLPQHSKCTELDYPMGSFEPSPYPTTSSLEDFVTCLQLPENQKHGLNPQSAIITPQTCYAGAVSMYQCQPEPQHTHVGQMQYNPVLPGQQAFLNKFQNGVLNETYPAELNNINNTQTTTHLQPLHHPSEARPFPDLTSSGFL
hcDAF-12 act = activates DAF-12 receptor from parasite H. contortus | actives 1.4% (n = 370,000) | HEK293 hcDAF-12 lit1-tk-luc reporter, luminescence; 0% DMSO, 100% Δ7-dafachronic acid | activation, % at 6.8 µM | AID 652067;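 active = activation above the mean of all tested compounds plus 3 SD, cut at about 5.5% in these data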;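 note: 100% = response to 3 µM Δ7-dafachronic acid high control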
DAX1 inh confirm = confirmation of human DAX1 (NR0B1) inhibitors. shares compounds with DAX1 inh-1. HEK293T StAR-promoter luciferase reporter, SF-1/DAX-1 repression. inhibition, % at 6.8 µM. actives 87% (n = 2,400);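 active = inhibition above the average of every tested compound plus 3 SD, cut at about 3.8% in these data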;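 note: 0% = DAX-1 cells with DMSO and 100% = no DAX-1 control cells with DMSO; active compounds raise luminescence by relieving repression of the StAR reporter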
SF1 mutant ctr = counter-screen for DAX1 inhibitors: nonselective inhibitors with SF-1 AF2 mutant | shares compounds with DAX1 inh-1 | HEK293 StAR-luciferase, luminescence | inhibition, % at 6.8 µM | actives 78% (n = 2,400);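 active = inhibition above the mean of all tested compounds plus 3 SD, cut at about 3% in these data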;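 note: 0% = DAX-1 transfected cells with DMSO and 100% = cells without DAX-1 with DMSO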
LXRb hcDAF ctr = activates human LXR-beta, counter-screen for hcDAF-12 agonists | shares compounds with hcDAF-12 act | HEK293 Gal4-LXR tk-luc reporter, luminescence, 24 h; normalized: DMSO 0%, positive control 100% | activation, % at 6.8 µM | 3,400 tested, under 10 active;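 active = mean percent activation of the reporter above a cutoff set as the average over tested compounds plus their standard deviation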
hcDAF12 conf = confirmation of H. contortus DAF-12 agonists | shares compounds with hcDAF-12 act | AID 743032 | activation, % at 6.8 µM | HEK293 hcDAF-12 lit1-tk-luc reporter, luminescence; % of Δ7-dafachronic acid response | actives 61% (n = 3,400);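 active = mean activation across triplicate tests above the threshold derived from the earlier primary screen, cut at about 5.5% in these data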;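 note: 0% = DMSO only wells and 100% = 3 µM Δ7-dafachronic acid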
hgDAF12 ag = confirmation of H. glycines DAF-12 agonists; AID 743050; activation, % at 6.8 µM; HEK293 GAL4-hgDAF12 luciferase reporter, agonist mode; percent of butyrate response; shares compounds with hgDAF-12 ag; actives 80% (n = 3,300);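 active = mean activation over triplicate wells above the hit cutoff derived from the earlier primary screen, cut at about 11% in these data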;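 note: 0% = DMSO low control and 100% = 2 mM sodium butyrate high control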
LXR ag 2 = LXR-beta agonism as DAF-12 counter-screen | activation, % at 6.8 µM | 3,300 tested, under 10 active | AID 743051 | shares compounds with hgDAF-12 ag | HEK293 Gal4-LXR luciferase reporter, 24 h;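 active = mean activation of the triplicate above a set limit carried over from the primary screen, none filed active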
* marks the source's active call; other numbers are inactive results; . = no result shown. A selection: hits, their analogues and other compounds. The true share with any hit is near 5.7%.

SMILES	ssDAF12 agonist	hgDAF-12 ag	DAX1 inh-1	DAX1 inh-2	AHR act	hcDAF-12 act	DAX1 inh confirm	SF1 mutant ctr	hgDAF12 ag	LXR ag 2	others
O=C(Nc1ccc2c(c1)OCO2)c1cnc(Cl)c(Cl)c1	1.8*	21*	5.6*	3	.	6.3*	8.1*	6.5*	16*	1
CCOC(=O)c1c(C)[nH]c(C(=O)OCC(=O)c2ccccc2)c1C	0	14*	13*	2	0	7.4*	9.8*	4.9*	17*	1	LXRb hcDAF ctr=1;hcDAF12 conf=5
Cc1csc(NC(=O)COc2ccc3c(c2)CCC3)n1	0	14*	4.7*	2	18	4	9.6*	8.5*	17*	1
O=C(/C=C/c1ccc(Br)cc1)c1ccco1	-2	3	0	-1	-8	-3	.	.	.	.
COc1ccccc1C1CC(=O)Oc2cc(C)c(Cl)cc21 (stereo not drawn)	0	2	-1	0	.	-1	.	.	.	.
COC(=O)[C@]12C[C@H](CC(=O)NCc3cccs3)C(=O)N(Cc3ccc4c(c3)OCO4)C1=C[C@H](COCc1ccccc1)O[C@@H]2C	-1	0	-1	.	.	-1	.	.	.	.
O=[N+]([O-])c1ccc(SCCO)nc1SCCO	-1	0	0	2	-2	-1	.	.	.	.
Cc1cccc(-c2nc3cc(NC(=O)C4CCCO4)ccc3o2)c1 (stereo not drawn)	0.9*	14*	6.8*	-3	2	8.7*	15*	5.4*	12*	1	LXRb hcDAF ctr=2;hcDAF12 conf=7.8*
CCn1c(C)cc(C=C2C(=O)c3ccccc3C2=O)c1C	4.4*	18*	5.6*	1	.	17*	15*	8.0*	15*	1	LXRb hcDAF ctr=2;hcDAF12 conf=15*
COc1ccc(NC(=S)c2ccc3ccccc3n2)cc1	.	.	.	3	46	.	.	.	.	.
Cc1ccc(C(=O)Cn2nnc3ccccc32)cc1C	0	17*	4.8*	2	4	5.9*	9.3*	5.7*	17*	1
Cc1cccnc1NC(=O)Nc1cccc(C(F)(F)F)c1	-1	1	0	1	4	0	.	.	.	.
COc1cc(-c2cc(=O)c3c(O)cc(O)cc3o2)ccc1O	.	.	.	.	-2	.	.	.	.	.
C1=C(c2cn(-c3nc4ccccc4s3)nn2)CCCC1	1	20*	11*	.	.	12*	12*	5.8*	20*	1	LXRb hcDAF ctr=2;hcDAF12 conf=8.5*
COc1ccc(-c2ccc(C(=O)Nc3ccccc3)c3occc23)c(C)c1	0	20*	6.7*	.	.	2	10*	4.2*	11*	1
O=C(N/N=C/c1cccc(O)c1)c1ccc2c(c1)OCCO2	1.1*	18*	19*	-1	-5	13*	17*	9.4*	18*	1	LXRb hcDAF ctr=2;hcDAF12 conf=8.5*
COc1ccc(-c2ccc3ccccc3n2)cc1OC	0	17*	5.3*	1	2	1	7.4*	3.4*	12*	1
O=C(Nc1ccc2c(c1)OCCO2)c1cc2ccccc2o1	1.0*	20*	5.7*	0	21	12*	20*	8.3*	17*	1	LXRb hcDAF ctr=2;hcDAF12 conf=8.1*
COc1ccccc1Cc1c(-c2ccccc2)nc2ccc(C)cn12	0	17*	5.2*	.	.	4	1	4.3*	8	0
CC(=NCCCn1ccnc1)C1=C(O)c2ccccc2C1=O	-1	2	2	1	23	2	.	.	.	.
CC(=O)Nc1ccc2oc(-c3ccccc3)nc2c1	1	15*	5.6*	4	-7	2	12*	8.8*	15*	1
Cc1ccc(-c2n[nH]c(=S)n2/N=C/c2cccn2C)cc1	-1	0	0	1	37	2	.	.	.	.
CCOc1ccc(-c2nnc(-c3cccs3)o2)cc1	1	16*	4.9*	1	-4	7.4*	13*	4.6*	15*	1	LXRb hcDAF ctr=1;hcDAF12 conf=7.8*
CC(=O)Oc1ccc(-c2csc(Nc3ccc(Cl)cn3)n2)cc1	-1	3	0	0	0	-2	.	.	.	.
Cc1nn(Cc2ccccc2)c(Cl)c1C(=O)NCc1ccc(C)n1C	-2	-1	0	3	1	0	.	.	.	.
SMILES	ssDAF12 agonist	hgDAF-12 ag	DAX1 inh-1	DAX1 inh-2	AHR act	hcDAF-12 act	DAX1 inh confirm	SF1 mutant ctr	hgDAF12 ag	LXR ag 2	others
O=C(N/N=C/c1ccccc1[N+](=O)[O-])c1ccc2c(c1)OCCO2	1	24*	5.6*	-5	26	6.2*	11*	4.8*	15*	1
CN(C(=O)/C=C/c1cnc2ccccc2c1)C1CCCCC1	0.9*	17*	7.8*	-1	-4	8.1*	17*	9.9*	15*	1	LXRb hcDAF ctr=1;hcDAF12 conf=6.3*
NS(=O)(=O)c1ccc(CCNCc2cccnc2)cc1	-1	-2	0	1	0	-1	.	.	.	.
Cc1ccccc1NC(=S)NC(=O)c1cncc(Br)c1	-2	-1	0	0	41	-1	.	.	.	.
NC(=O)C1(NC2CCCCC2)CCN(Cc2ccccc2)CC1	-1	-2	-1	2	.	-1	.	.	.	.
COc1ccc(Nc2nc(C)c(C(C)=O)s2)cc1	-1	17*	4.9*	.	.	4	5.1*	4.6*	8	0
Nc1nc(-c2ccc3ccccc3c2)cs1	0	18*	12*	1	6	6.4*	9.9*	7.5*	15*	1
Cc1ccc(-c2cc(-c3nnc(SCC(=O)NC4CCCCC4)n3N)[nH]n2)cc1	0	1	1	.	.	1	.	.	.	.

Screening results as filed in PubChem BioAssay.
